Experimental findings from paper PMC11995724, “Antibiotic target discovery by integrated phenotypic and activity-based profiling of electrophilic fragments” (Cell chemical biology, 2025) are described below.

Among all 3,200 compounds or so, about 75 (2%) showed an effect of 50% or more. The sample holds strong results, similar compounds and a random draw of the others, so the mix is not that of the screen.

The experiment relates to T1, S. aureus MSSA476.
T1 construct: MSSA476
Details: species or system S. aureus MSSA476 (TSB) or V. cholerae SAD30 (LB); 384-well bacterial growth screen at 25 uM, OD600 relative to DMSO control. To be noted: relative growth, OD600, TSB; 25 µM; inhibitor.
For `C=CC(=O)Nc1ccccc1CCC(N)=O` [1-A18, N-[2-(2-carbamoylethyl)phenyl]prop-2-enamide], the “% of control remaining” value stood at 117.099%.
Take `C=CC(=O)NCCc1ccccc1OC` [2-O03, N-[2-(2-methoxyphenyl)ethyl]prop-2-enamide]: the “% of control remaining” value is listed as 95.7354%.
With `C=CC(=O)NCc1ccc(C(=O)N2CCC[C@@H]2C(N)=O)cc1` [3-L22, (2R)-1-{4-[(prop-2-enamido)methyl]benzoyl}pyrrolidine-2-carboxamide], the “% of control remaining” value was determined as 98.2151%.
With `C=CC(=O)Nc1ccc(S(C)(=O)=O)cc1OCC` [2-C08, N-(2-ethoxy-4-methanesulfonylphenyl)prop-2-enamide] the figure was 116.275%; with `Cc1cc(C(=O)CCl)c(C)n1-c1ccc(C(C)C)cc1` [10-J12, 2-chloro-1-{2,5-dimethyl-1-[4-(propan-2-yl)phenyl]-1H-pyrrol-3-yl}ethan-1-one], 5.3125%.
For `CC1CCN(C(=O)CCl)c2cc(C(F)(F)F)ccc2S1` (centres unmarked) [5-J07, 2-chloro-1-[2-methyl-7-(trifluoromethyl)-2,3,4,5-tetrahydro-1,5-benzothiazepin-5-yl]ethan-1-one], the “% of control remaining” value was found to be 106.011%.
`CN(C)S(=O)(=O)c1ccc(Cl)c(NC(=O)CCl)c1` [6-H12, 2-chloro-N-[2-chloro-5-(dimethylsulfamoyl)phenyl]acetamide]: the “% of control remaining” value is on record as 88.439%.
Regarding `O=C(CCl)N1c2ccccc2SCC1c1ccccc1` (centres unmarked) [4-M18, 2-chloro-1-(3-phenyl-3,4-dihydro-2H-1,4-benzothiazin-4-yl)ethan-1-one], the “% of control remaining” value amounted to 9.528%.
On to `CS(=O)(=O)c1ccc(C(=O)CCl)cc1` [10-I13, 2-chloro-1-(4-methanesulfonylphenyl)ethan-1-one], for which the “% of control remaining” value was found to be 83.125%.
With `Cl.O=C(CCl)NC1CCN(Cc2ccccc2)CC1` [5-E19, N-(1-benzylpiperidin-4-yl)-2-chloroacetamide hydrochloride], the “% of control remaining” value is on record as 109.654%.
`C=CC(=O)NC12CC3(C)CC(C)(CC(O)(C3)C1)C2` [1-K17, N-(3-hydroxy-5,7-dimethyladamantan-1-yl)prop-2-enamide]: the “% of control remaining” value was 111.473%.
On to `COc1ccc(C2=NN(C(=O)CCl)C(c3cccc(F)c3)C2)cc1` (centres unmarked) [6-P04, 2-chloro-1-[5-(3-fluorophenyl)-3-(4-methoxyphenyl)-4,5-dihydro-1H-pyrazol-1-yl]ethan-1-one], for which the “% of control remaining” value turned out to be 145.463%.
As for `O=C(CCl)Nc1cc(-n2cnnn2)ccc1Cl` [6-A05, 2-chloro-N-[2-chloro-5-(1H-1,2,3,4-tetrazol-1-yl)phenyl]acetamide], the “% of control remaining” value is 78.1951%.
For `CN1C=CC(=C(C#N)C(=O)CCl)C=C1` [10-G21, 4-chloro-2-(1-methyl-1,4-dihydropyridin-4-ylidene)-3-oxobutanenitrile], the “% of control remaining” value is listed as 112.5%.
The value for `COc1ccc(N2C(=O)C=CC2=O)c(OC)c1` [10-J15, 1-(2,4-dimethoxyphenyl)-2,5-dihydro-1H-pyrrole-2,5-dione] was 121.875%.
For the molecule `Cc1cc(C(=O)C(C)Cl)c(C)n1-c1ccc(OC(F)F)cc1` (centres unmarked) [10-E10, 2-chloro-1-{1-[4-(difluoromethoxy)phenyl]-2,5-dimethyl-1H-pyrrol-3-yl}propan-1-one], the “% of control remaining” value is listed as 125.938%.
With `O=C1C=CC(=O)N1c1ccc(F)cc1` [10-M10, 1-(4-fluorophenyl)-2,5-dihydro-1H-pyrrole-2,5-dione], the “% of control remaining” value turned out to be 118.75%.
For `C=CC(=O)Nc1cc(NC(=O)c2ccc([N+](=O)[O-])o2)ccc1F` [3-J04, N-[4-fluoro-3-(prop-2-enamido)phenyl]-5-nitrofuran-2-carboxamide], the “% of control remaining” value is on record as -4.528%.
Turning to `COc1ccc(-c2csc(NC(=O)CCl)n2)cc1` [4-N06, 2-chloro-N-[4-(4-methoxyphenyl)-1,3-thiazol-2-yl]acetamide], the “% of control remaining” value is 111.291%.
The value for `N#CC(=Cc1ccc2c(c1)OCO2)C(=O)NCc1ccccc1` [8-A09, 3-(1,3-dioxaindan-5-yl)-N-benzyl-2-cyanoprop-2-enamide] was 113.527%.
Consider `O=C1C=CC(=O)N1c1ccccc1Sc1ccc(Cl)cc1` [10-A03, 1-{2-[(4-chlorophenyl)sulfanyl]phenyl}-2,5-dihydro-1H-pyrrole-2,5-dione], for which the “% of control remaining” value was 10.9375%.
In the case of `C=CC(=O)N1CCC(C(=O)NCc2ncnn2CC)CC1` [3-P03, N-[(1-ethyl-1H-1,2,4-triazol-5-yl)methyl]-1-(prop-2-enoyl)piperidine-4-carboxamide], the “% of control remaining” value stood at 135.829%.
Regarding `CN(c1ccc(C(=O)CCl)cc1)S(C)(=O)=O` [10-F19, N-[4-(2-chloroacetyl)phenyl]-N-methylmethanesulfonamide], the “% of control remaining” value came to -0.3125%.
Take `CC(C)n1ccnc1C(=O)CCl` [10-H10, 2-chloro-1-[1-(propan-2-yl)-1H-imidazol-2-yl]ethan-1-one]: the “% of control remaining” value was 2.1875%.
On to `CCN(Cc1ccc(C#N)cc1F)C(=O)CCl` [5-H08, 2-chloro-N-[(4-cyano-2-fluorophenyl)methyl]-N-ethylacetamide], for which the “% of control remaining” value is listed as 105.282%.
Regarding `CCC(c1cc(Cl)cc(Cl)c1)N(C)C(=O)CCl` (centres unmarked) [7-L10, 2-chloro-N-[1-(3,5-dichlorophenyl)propyl]-N-methylacetamide], the “% of control remaining” value came to 75.0392%.
For `CCc1cc(SC#N)cc(C)c1NC(=O)CCl` [4-M04, 2-chloro-N-[4-(cyanosulfanyl)-2-ethyl-6-methylphenyl]acetamide], the “% of control remaining” value is recorded as 101.382%.
With `Cc1ccccc1NC(=O)C(C#N)=Cc1ccc2c(c1)OCCO2` [8-J03, 2-cyano-3-(2,3-dihydro-1,4-benzodioxin-6-yl)-N-(2-methylphenyl)prop-2-enamide], the “% of control remaining” value is given as 129.461%.
With `c1ccc(CSSCc2ccccc2)cc1` [10-O21, [(benzyldisulfanyl)methyl]benzene] the figure was 113.125%.
